Experimental findings from PubChem BioAssay AID624167 (Sanford-Burnham Center for Chemical Genomics, 2012) are described below.

The assay in a line: inhibition of PEG-3 promoter-driven reporter – cell-based, HeLa, luciferase, CREF/GAPDH counter-screen panel, dose response (AID 624167). The note with it: CREF/GAPDH counter-screens; run 1, dose range 1, at 100 µM (top of the series).
The inhibition is the drop in the measured response relative to a control, in per cent. Low values mean a response near the control, high ones a response far below the control. Compound `O=C(Nc1ccc(Cc2ccncc2)cc1)c1ccc([N+](=O)[O-])o1` came in with an inhibition of 88.7%.

Turning to `C=CCc1cccc(/C=N/NC(=O)C(C)Nc2cccc(C)c2)c1O` (stereo not given), the inhibition came to 29%.

Consider `COc1ccc(/C=C2/CCCC(CN(C)C)C2=O)cc1` (stereo not given), for which the inhibition was found to be 80%.

As for `O=c1cnnc(N/N=C/c2ccccn2)[nH]1`, the inhibition stood at 3.68%.

Consider `O=C(CCl)N1c2ccccc2Sc2ccc3ccccc3c21`, for which the inhibition was found to be 100%.

`COc1ccc(-n2cc(-c3ccccc3)c3c(N4CCOCC4)ncnc32)cc1`: the inhibition is 87.7%.

`CC1=CC2C(C(O)CC3(C)C2CC(C)C32OCOC23COCO3)C2(C)C/C(=C\O)C(=O)C=C12` (stereo not given) had an inhibition of 99.5%.

For the compound `Cc1ccc(C)c(S(=O)(=O)N2CCN(c3ncnc4sccc34)CC2)c1`, the inhibition stood at 62.6%.

On to `O=C(COc1ccc2c(c1)CCC2)Nc1ccccn1`, for which the inhibition came out at 95.2%.

In the case of `C=CCn1c(C)cc(C(=O)COc2ccc(C)nc2[N+](=O)[O-])c1C`, the inhibition was determined as 51.5%.

As for `COc1ccc(/C=C2\SC(=S)N(CCCC(=O)NNC(=O)c3ccccc3O)C2=O)cc1`, the inhibition came to 15%.

Consider `CCOC(=O)c1c(SCCN2CCCCC2)n(-c2ccccc2)c(=S)n(-c2ccccc2)c1=O`, for which the inhibition came out at 97%.

Take `CCCCC(=O)NC(c1ccc(OC)cc1)c1ccc2cccnc2c1O` (stereo not given): the inhibition amounted to 21.2%.

Compound `O=C(N/N=C/c1sc(N2CCOCC2)nc1-c1ccccc1)c1cccc(S(=O)(=O)N2CCCC2)c1` yielded an inhibition of 52%.

As for `Cc1ccc(/C=C2\SC(=S)N(CCCC(=O)NNC(=O)c3ccccc3O)C2=O)cc1`, the inhibition worked out at 76.4%.
